# Screening results: PubChem, Broad Institute
# Hits are enriched below; roughly 2.1% of the tested compounds scored in any of these assays.
# aSyn 5UTR inh = MLPCN primary screen, SNCA 5' untranslated region; 0.82% of 300,000 active; inhibition, % (tested at 7.5 µM); alpha-synuclein 5'UTR reporter, inhibitor activity; in the data active means inhibition above about 60%; inconclusive means no clear call, values can overlap the other calls;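 further: H4 neuroglioblastoma cells stably carrying SNCA 5'UTR luciferase fusion; 0% = DMSO wells and 100% = positive control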
# LMP1 NFkB inh = inhibitors of Epstein-Barr LMP1-induced NF-kappaB reporter; 0.69% of 350,000 active; LMP1-induced NF-kappaB luciferase reporter cells, luminescence; inhibition, % at 12.5 µM; in the data active means inhibition above about 41%; inconclusive means no clear call, values can overlap the other calls;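 further: 0% = neutral control wells and 100% = reference inhibitor control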
# MITF TRPM1 inh = inhibitors of MITF-driven TRPM1 promoter in melanoma cells. SK-MEL-5 TRPM1 promoter luciferase, 24 h. inhibition, % at 12.5 µM. 0.83% of 330,000 active;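 active means mean inhibition across replicates of 60% or more, whatever share of single replicates reaches that level; inconclusive means some that reach 60%, reason not given; inactive means mean inhibition across replicates below 60%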
# PAX8 inh HTS = PAX8 transcriptional activity inhibition | 1.2% of 360,000 active | inhibition, % at 12.6 µM | AID 652154 | RMG-I TPO-luciferase reporter, SteadyGlo, 24 h;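 active means mean replicate inhibition at least 60% with every replicate also reaching 60%; inconclusive means only one of the two criteria is met; inactive means mean below 60% and not all replicates reaching 60%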;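 further: luciferase light reporting Pax8 driven TPO promoter activity; plate controls were median of neutral control wells for no effect and mitoxantrone controls for full effect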
# Shn3 inh set2 = reduces Shn3 3'UTR luciferase signal in osteoblasts; inhibition, % at 12.5 µM; AID 588674; Clone20 osteoblast Shn3 3'UTR firefly luciferase, 24 h; 0.52% of 360,000 active;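 active means mean inhibition of at least 75% with every replicate also reaching 75%; inconclusive means mean inhibition at least 75% but some replicate below; inactive means mean inhibition below 75%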;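 further: 0% = median of neutral control wells and 100% = pilot-screen positive control compound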
# Numbers without * were called inactive; ? = inconclusive; / = no result given; ! = not confirmed by another sample.
SMILES,aSyn 5UTR inh,LMP1 NFkB inh,MITF TRPM1 inh,PAX8 inh HTS,Shn3 inh set2
COc1ccc(CC2NCC(O)C2OC(C)=O)cc1 (configuration not stated),/,88.2*,91.5*,/,96.5*
NC(=O)c1cc([N+](=O)[O-])cc([N+](=O)[O-])c1,/,3.2,11.4,15.4,-18.0
O=C1NC(=O)N(Cc2ccccc2)C(=O)/C1=C/C=C/c1ccco1,-296.5,-31.9,88.4*,27.4,58.7
COc1ccc(C(=O)c2nc3ccccc3n2C(C)C)cc1,-41.1,4.2,0.7,-4.8,-1.6
COC(=O)C(O)(c1ccc(NC(=S)NC(=O)c2ccc(Cl)cc2Cl)cc1)C(F)(F)F (configuration not stated),9.5,0.7,6.6,83.8*,20.3
O=C(NCCN1CCC2(CC1)C(=O)NCN2c1ccccc1)c1ccccc1C(F)(F)F,/,/,/,-6.8,/
CC(C)n1c(O)c(C2c3cc(Cl)ccc3Oc3[nH]c(=O)n(C(C)C)c(=O)c32)c(=O)[nH]c1=O (configuration not stated),-88.4,-0.2,102.3*,/,79.0
CC(C)(C)c1cc([N+](=O)[O-])cc(C(C)(C)C)c1O,0.9,/,/,66.6*,/
COC12C(COC(N)=O)C3=C(C(=O)C(C)=C(N)C3=O)N1CC1C2N1C (configuration not stated),-3.2,63.4*,34.2,/,27.5
CC(C)CCn1c(=O)c(C(=O)Nc2ccccc2S(N)(=O)=O)c(O)c2ccccc21,19.5,7.8,-5.1,69.3*,44.0
N=c1c2c(n(Cc3ccc(Cl)cc3Cl)c3c1CCC3)CCCC2,8.2,37.1,52.8,/,85.7*
C=CCn1c(O)c(C(CC)=Nc2ccc(N(CC)CC)cc2)c(=O)[nH]c1=O,0.7,4.1,39.0,/,67.5
COc1ccc(CN2CCNCC2)cc1,-8.9,0.1,6.5,3.4,-17.7
CC(=Nc1ccccc1N)c1c(O)n(C)c(=O)n(C)c1=O,-4.7,5.9,-4.4,-25.2,-13.8
CN(C)[C@@H]1C(=O)C(C(N)=O)=C(O)[C@@]2(O)C(=O)C3=C(O)c4c(O)cccc4[C@@](C)(O)[C@H]3[C@H](O)[C@@H]12,19.9,89.6*!,1.6,-14.0,-4.0
O=C1NC(=S)NC(=O)C1=Cc1cccn1-c1ccc(O)cc1,-41.6,15.6,94.1*,31.6,16.3
NC(Cc1ccc(F)cc1)c1csc(Nc2cnccn2)n1 (configuration not stated),/,/,/,/,26.4
O=c1[nH]c2ccccc2n1C1CCN(Cc2ccc(-c3nc4ccccc4nc3-c3ccccc3)cc2)CC1,/,/,/,47.9,/
CC(=O)Nc1ccc2c(c1)CC1(C(=O)N(C)C(=O)N(C)C1=O)C1CCCN21 (configuration not stated),24.8,3.0,-0.5,14.4,14.0
C1=C(c2c[nH]c3ccccc23)CCN(Cc2ccccc2)C1,35.1,-4.2,1.8,64.2*,33.9
C=C(C=O)CC1CC(O)[C@]2(C)OC3CC4OC5C[C@]6(C)O[C@]7(C)CCC8OC9C[C@]%10(C)OC%11C(C)=CC(=O)OC%11CC%10OC9C[C@@H](C)C8OC7CC6O[C@]5(C)CC5OC5C4OC3CC2O1 (some centres not stated),114.2*,73.9*,96.2*,/,59.3
O=C1NC(=O)C(=Cc2ccc(Cl)cc2)C(=O)N1,/,/,/,5.2,/
CCC1(OC(=O)CN)C(=O)OCc2c1cc1n(c2=O)Cc2cc3ccccc3nc2-1 (configuration not stated),103.4*,80.6*,80.0*,/,2.1
O=[N+]([O-])c1ccc(CN2CC=C(c3ccccc3)CC2)cc1,-1.6,42.9*,7.2,/,12.1
O=C(CCNC(=O)N1C[C@H]2C[C@@H](C1)c1cccc(=O)n1C2)Nc1cccc(Cl)c1,10.6,-3.7,3.4,/,-0.5
CN1C(=O)/C(=C/c2cccn2-c2ccc3ccccc3c2)C(=O)NC1=S,-18.9,19.0,?,/,28.5
Cc1ccc(N=Nc2c(O)[nH]c(=O)[nH]c2=O)c([N+](=O)[O-])c1,3.9,-14.4,13.1,/,5.7
CN1C(=O)N(C)C(=O)C2(Cc3ccccc3N3CCCC32)C1=O (configuration not stated),3.6,/,/,8.9,-2.3
Oc1ccc2c3c1O[C@H]1[C@@H](O)CC[C@@]4(O)[C@@H](C2)N(CC2CCC2)CC[C@]314,4.8,68.5*!,2.6,-13.3,15.9
CC[C@@]1(O)C(=O)OCc2c1cc1n(c2=O)Cc2cc3c(NC(=O)CN)cccc3nc2-1,70.7*,76.7*,42.2,98.8*,27.2
